# Assay results from PubChem BioAssay.
# Records with an inconclusive call do not appear. The source made the active and inactive calls. Rule as the data show it, unless noted: active = inhibition above about 80%; inactive = the rest.
# Assays:
# [1] = growth inhibition of DIPG glioma cells, dose response, cell-based, SU-DIPG-XVII, MIPE5.0, CellTiter-Glo, qHTS (AID 1347060; cut-off not given, nearly all actives have AC50 up to about 26 µM;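 also: cells exposed to compound for 48 hours before viability readout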); conditions: SU-DIPG-XVII viability, CellTiter-Glo ATP luminescence
# [2] = viability loss in pontine glioma line – cell-based, SU-DIPG-XXV, MIPE5.0, CellTiter-Glo, qHTS, dose response (AID 1347065; cut-off not given, nearly all actives have AC50 up to about 26 µM;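 also: cells exposed to compound for 48 hours before ATP readout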); conditions: CellTiter-Glo ATP luminescence
# [3] = JHH-DIPG-1 glioma cell viability, MIPE5.0 library, CellTiter-Glo luminescence, qHTS (AID 1347067; cut-off not given, nearly all actives have AC50 up to about 26 µM;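 also: cells exposed to compound for 48 hours before readout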); conditions: JHH-DIPG-1 glioma viability, CellTiter-Glo ATP luminescence
# [4] = LFS_MB_P medulloblastoma growth inhibition, cell-based, chromothripsis tumors, cisplatin or BGB combos (AID 1671449); conditions: LFS_MB_P medulloblastoma cells;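 also: cells exposed for 96 hours; 0% = vehicle DMSO and 100% = killing by high DMSO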
# [5] = HDN33 neuroblastoma growth inhibition, cell-based, chromothripsis tumors, cisplatin or BGB combos (AID 1671450); conditions: HDN33 neuroblastoma cells, stronger effect = higher value;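 also: cells exposed to compound for four days; 0% = vehicle DMSO and 100% = cell killing by high DMSO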
# [6] = ICB984 medulloblastoma cell growth inhibition, synergistic combos for chromothripsis tumors, cisplatin or BGB combos (AID 1671451; call rule not given here;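 also: cells exposed for 96 hours before readout; 0% = vehicle DMSO and 100% = killing by high DMSO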); conditions: ICB984 medulloblastoma cells, drug combinations, stronger effect = higher value
# [7] = LFS_MB_1R medulloblastoma cell growth inhibition, synergistic combos for chromothripsis tumors, cisplatin or BGB combos (AID 1671452); conditions: LFS_MB_1R medulloblastoma cells, stronger effect = higher value;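 also: cells exposed for 96 hours before readout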
# [8] = HTB85 osteosarcoma cell growth inhibition, synergistic combos for chromothripsis tumors, BGB or cisplatin IC20 combos (AID 1671453); conditions: HTB85 osteosarcoma cells, drug combinations, stronger effect = higher value;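 also: cells exposed for 96 hours before readout; 0% = vehicle DMSO and 100% = high DMSO killing control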
# [9] = CRL2098 osteosarcoma cell growth inhibition, synergistic combos for chromothripsis tumors, BGB or cisplatin IC20 combos (AID 1671454); conditions: CRL2098 osteosarcoma cells, drug combinations, stronger effect = higher value;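 also: cells exposed for 96 h before readout; 0% = vehicle DMSO and 100% = killing by high DMSO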
# [10] = HD-MB03 medulloblastoma cell growth inhibition, synergistic combos for chromothripsis tumors, BGB or cisplatin IC20 combos (AID 1671455; in the data active = inhibition above about 83%;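 also: 0% = vehicle DMSO and 100% = high DMSO as cytotoxic control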); conditions: HD-MB03 medulloblastoma cells, stronger effect = higher value
# [11] = UWB1.289 ovarian carcinoma cell growth inhibition, synergistic combos for chromothripsis tumors, BGB or cisplatin combos (AID 1671456); conditions: UWB1.289 ovarian carcinoma cells, stronger effect = higher value;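 also: cells exposed to compound for four days; 0% = vehicle DMSO and 100% = killing by high DMSO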
# [12] = LFS_MB_2R medulloblastoma cell growth inhibition, synergistic combos for chromothripsis tumors, cisplatin combos (AID 1671457); conditions: LFS_MB_2R medulloblastoma cells, stronger effect = higher value;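 also: cells exposed to compound for four days before readout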
# [13] = MDA-MB-436 breast carcinoma cell growth inhibition, synergistic combos for chromothripsis tumors, BGB or cisplatin combos (AID 1671458; call rule not given here;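 also: cells exposed for 96 hours; 0% = vehicle DMSO and 100% = killing by high DMSO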); conditions: MDA-MB-436 breast carcinoma growth inhibition, drug combinations, stronger effect = higher value
# [14] = UWB1.289_BRCA1 ovarian cancer growth, cell-based, BGB or cisplatin combinations (AID 1671459); conditions: UWB1.289 BRCA1 ovarian carcinoma, drug combinations, stronger effect = higher value
# [15] = human astrocyte viability loss, single and combined drugs, cytotoxicity control for chromothriptic childhood tumor combination screen, cell-based, BGB or cisplatin IC20 combos (AID 1671460); conditions: Human astrocytes, drug combinations, stronger effect = higher value;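 also: cells exposed to compounds for 96 hours before viability readout; 0% = vehicle and 100% = killing control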
# [16] = growth inhibition of BT084 medulloblastoma cells, cell-based, ICGC_MB145, cisplatin and BGB IC40 combos (AID 1671461); conditions: drug combinations, stronger effect = higher value;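 also: cells exposed to drugs for 96 hours; 0% = vehicle DMSO and 100% = high DMSO full killing control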
# [17] = growth inhibition of RCMB18 medulloblastoma cells, cell-based, cisplatin and BGB IC40 combos (AID 1671462); conditions: stronger effect = higher value;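 also: cells exposed to compound for four days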
# [18] = growth inhibition of CRL1545 osteosarcoma cells, cell-based, cisplatin and BGB IC20 combos (AID 1671464); conditions: stronger effect = higher value;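 also: cells exposed to compound for 96 hours before readout; 0% = vehicle DMSO and 100% = high DMSO killing control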
# [19] = measured here: combination with BGB IC40, at 0.05 µM
# [20] = measured here: with BGB IC20 combination, at 0.5 µM
# [21] = measured here: with cisplatin IC20 combination, at 0.5 µM
# [22] = measured here: combination with cisplatin, at 0.5 µM
# [23] = measured here: combination with cisplatin, at 5 µM
structure (smiles),measurement,setting,value
CN[C@@H]1CN(c2ccc3c(=O)c(C(=O)O)cn(-c4nccs4)c3n2)C[C@H]1OC,AC50,[1],0.91 µM (active)
same,AC50,[2],5.74 µM (active)
same,AC50,[3],9.1 µM (active)
same,inhibition,"[4]; at 0.5 µM, stronger effect = higher value",-19.9% (inactive)
same,inhibition,"[4]; measured here: combination with BGB IC20, at 0.005 µM",-32.1%
same,inhibition,"[4]; measured here: combination with BGB IC40, at 0.005 µM",-41.7%
same,inhibition,[4]; [19],-39.5%
same,inhibition,"[4]; measured here: combination with cisplatin, at 0.5 µM, stronger effect = higher value",-37.3%
same,inhibition,"[4]; measured here: combination with cisplatin, at 5 µM, stronger effect = higher value",59.3%
same,inhibition,"[5]; BGB combo, at 5 µM",99.1%
same,inhibition,[5]; at 0.5 µM,57% (inactive)
same,inhibition,"[5]; cisplatin combo, at 5 µM",99.4%
same,inhibition,[5]; [20],48.4%
same,inhibition,[5]; [21],56.4%
same,inhibition,"[5]; single agent, at 5 µM",99.6%
same,inhibition,"[6]; BGB IC20 combo, at 0.005 µM",19.2%
same,inhibition,"[6]; BGB IC40 combo, at 0.005 µM",-11.4%
same,inhibition,"[6]; BGB IC40 combo, at 0.05 µM",100%
same,inhibition,[6]; at 0.5 µM,-34.8% (inactive)
same,inhibition,"[6]; cisplatin combo, at 0.05 µM",100%
same,inhibition,"[6]; cisplatin combo, at 0.5 µM",-31.3%
same,inhibition,"[6]; cisplatin combo, at 5 µM",-34.3%
same,inhibition,"[6]; measured here: 5 uM single agent, at 5 µM",-6.89%
same,inhibition,[7]; at 0.5 µM,3.38% (inactive)
same,inhibition,[7]; [19],4.5%
same,inhibition,[7]; [22],47.4%
same,inhibition,[7]; [23],92.8%
same,inhibition,[8]; at 0.5 µM,51.4% (inactive)
same,inhibition,"[8]; measured here: with BGB IC20, at 0.5 µM",49.9%
same,inhibition,"[8]; measured here: with BGB IC20, at 5 µM",99.2%
same,inhibition,"[8]; measured here: with cisplatin IC20, at 0.5 µM",42.9%
same,inhibition,"[8]; measured here: with cisplatin IC20, at 5 µM",99.3%
same,inhibition,"[8]; single agent, at 5 µM",99.2%
same,inhibition,[9]; at 0.5 µM,18.1% (inactive)
same,inhibition,"[9]; measured here: combination with BGB at IC20, at 0.5 µM",27.9%
same,inhibition,"[9]; measured here: combination with cisplatin at IC20, at 0.5 µM",-2.11%
same,inhibition,[10]; at 0.5 µM,72.5% (inactive)
same,inhibition,"[10]; measured here: combo with BGB at IC20, at 0.5 µM",63.8%
same,inhibition,"[10]; measured here: combo with cisplatin at IC20, at 0.5 µM",74.4%
same,inhibition,[11]; at 0.5 µM,14.7% (inactive)
same,inhibition,"[11]; measured here: inhibition with BGB combination, at 0.05 µM",-25.3%
same,inhibition,"[11]; measured here: inhibition with cisplatin combination, at 0.05 µM",-22.6%
same,inhibition,[12]; at 0.5 µM,-28.9% (inactive)
same,inhibition,[12]; [22],-26%
same,inhibition,[12]; [23],34.8%
same,inhibition,[13]; at 0.5 µM,25.6% (inactive)
same,inhibition,"[13]; measured here: BGB combination, at 0.5 µM",14%
same,inhibition,"[13]; measured here: BGB combination, at 5 µM",70.2%
same,inhibition,"[13]; measured here: cisplatin combination, at 0.5 µM",8.1%
same,inhibition,"[13]; measured here: cisplatin combination, at 5 µM",85.8%
same,inhibition,"[14]; BGB combination, concentration series, at 5 µM",94.6%
same,inhibition,[14]; at 0.5 µM,13.7% (inactive)
same,inhibition,"[14]; cisplatin combination, concentration series, at 5 µM",98.3%
same,inhibition,[15]; at 0.5 µM,33.4% (inactive)
same,inhibition,"[15]; measured here: combo with BGB IC20, at 0.5 µM",29%
same,inhibition,"[15]; measured here: combo with cisplatin IC20, at 0.5 µM",13.3%
same,inhibition,[16]; at 0.5 µM,-20% (inactive)
same,inhibition,"[16]; cisplatin combination, at 0.5 µM",-18.3%
same,inhibition,"[16]; cisplatin combination, at 5 µM",37.6%
same,inhibition,"[16]; measured here: BGB IC40 combination 0.05 uM, at 0.05 µM",-77.9%
same,inhibition,"[16]; single agent, at 5 µM",101%
same,inhibition,[17]; at 0.5 µM,-5.3% (inactive)
same,inhibition,"[17]; cisplatin combo, at 5 µM",84.6%
same,inhibition,"[17]; measured here: BGB IC40 combination, at 0.05 µM",-18.9%
same,inhibition,[17]; [22],32.1%
same,inhibition,"[17]; single agent, at 5 µM",87.5%
same,inhibition,[18]; at 0.5 µM,17.4% (inactive)
same,inhibition,[18]; [20],16.9%
same,inhibition,[18]; [21],16.4%
same,inhibition,"[18]; single agent, at 0.05 µM",9.09%
same,inhibition,"[18]; single agent, at 5 µM",99.7%
